Screening data from PubChem.
HCV inh: HCV inhibition; Huh7.5.1 HCVcc-Cre infection, luciferase reporter, 44 h; Potency, µM (titrated, usually from 41.8 µM), hits mostly inhibitors; 340,000 compounds, 3.4% hits
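After 44 h co-culture of compound, cells and HCVcc-Cre (~0.5 moi), substrate is added for 15 min at room temperature and luciferase measured over 15 sec. Cells were seeded at 1,000/well and pre-cultured 4 h.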
NS1 inh: influenza NS1 inhibition | 270,000 compounds, 0.4% hits | Potency, µM (series often up to 46.1 µM) | AID 2326; calls by dose curve; also: actives are rising curves; nearly all actives have a fitted effect of over 50% in size
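Compounds were scored for reversing the slow growth caused by influenza A NS1 in S. cerevisiae, measured by optical density at 600 nm. Assay medium contained 2% galactose at pH 6.0; NS1-free yeast of the same strain were the positive control.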
Pf growth 48h: P. falciparum growth inhibition at 48 hours (one generation). P. falciparum luciferase growth in erythrocytes, 48 h. Potency, µM (doses to about 28.7 µM), most hits filed as inhibitors. 310,000 compounds, 5.9% hits. AID 504832
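Cell-based growth assay: transgenic P. falciparum expressing firefly luciferase, cultured in red cells within RPMI 1640 containing 0.5% w/v Albumax, 24 mM bicarbonate and gentamycin. A drop in luciferase activity indicates inhibition.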
Pf growth 96h: inhibits malaria parasite growth, 96 h; AID 504834; Potency, µM (highest dose often 28.7 µM), hits mostly inhibitors; P. falciparum luciferase reporter growth, 96 h; 320,000 compounds, 6.9% hits
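96 h incubation, 37 C, 5% CO2, of luciferase-reporter P. falciparum-infected RBCs (2% hematocrit, 0.05% parasitemia final) with test compounds; endpoint luminescence.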
Vaccinia mCherry: vaccinia inhibition (mCherry reporter); Vaccinia virus mCherry reporter infection, fluorescence; Potency, µM (doses to about 36.5 µM), usual class: inhibitors; 310,000 compounds, 0.63% hits; AID 720579; calls by dose curve; tested in A549 cells; also: nearly all actives have a fitted effect of over 35% in size
Vaccinia Venus: vaccinia inhibition (Venus reporter); Vaccinia virus Venus reporter expression, fluorescence; Potency, µM (doses to about 36.5 µM), most hits filed as inhibitors; 330,000 compounds, 0.46% hits; AID 720580; calls by dose curve; tested in A549 cells; also: nearly all actives have a fitted effect of over 30% in size
Of the large screens only hits and unclear results are named; the others gave an inactive call. Most compounds without a hit are left out; they make up all but 11% or so of the library. Unless noted, calls follow the shape of the dose curve; as a rule, active = well fitted inhibition curve with a large enough effect; inconclusive = small, poorly fitted or top-dose-only effect, or another doubt; inactive = no such curve, though single readings can be large or run the other way.

CC(=O)c1cccc(NC(=O)COC(=O)c2ccc(S(C)(=O)=O)c([N+](=O)[O-])c2)c1	HCV inh 5µM, Pf growth 48h inconclusive, Pf growth 96h inconclusive (no result: NS1 inh)
Cc1ccc(C(=O)NCCCN2CCOCC2)cc1Cl	Pf growth 48h inconclusive (no result: Vaccinia mCherry, Vaccinia Venus)
CCN(CC(=O)Nc1cc(Cl)ccc1C)C(=O)c1ccc(=O)n(Cc2ccccc2)n1	Pf growth 48h inconclusive, Pf growth 96h 9.3µM
COc1ccccc1N1CCN(C(=O)/C=C/c2ccco2)CC1	none
O=C(CSc1nnc(-c2cccs2)n1CC1CCCO1)N1CCCC1 (stereo not given)	none
Cn1c(=O)c([N+](=O)[O-])c(NCC(O)c2ccccc2)c2ccccc21 (stereo not given)	none
Cc1cc2oc(=O)cc(-c3cc4ccccc4o3)c2cc1OC(=O)N(C)C	HCV inh 5µM, Pf growth 48h inconclusive, Pf growth 96h inconclusive
C=C1N[C@]2(C(=O)COC(C)=O)[C@@H](C[C@H]3[C@@H]4CCC5=CC(=O)C=C[C@]5(C)[C@H]4[C@@H](O)C[C@@]32C)O1	Pf growth 48h inconclusive, Pf growth 96h 9.5µM (no result: HCV inh, NS1 inh, Vaccinia mCherry, Vaccinia Venus)
O=C(c1cc(C(=O)NCc2ccccc2)c(=O)n(Cc2ccccc2)c1)c1cc(Cl)ccc1O	HCV inh inconclusive, Pf growth 48h 2.33µM, Pf growth 96h 0.657µM, Vaccinia Venus inconclusive
FC(F)(F)c1cnc(Sc2nnc(-c3cccs3)n2CC2CCCO2)c(Cl)c1 (stereo not given)	Pf growth 48h 7.4µM (no result: Pf growth 96h, Vaccinia mCherry, Vaccinia Venus)
O=C1/C(=C/c2cccs2)SC(=S)N1CCC(=O)N1CCCCC1CCO (stereo not given)	Pf growth 48h inconclusive, Pf growth 96h 12µM, Vaccinia mCherry inconclusive
COc1ccc2c(CCNC(=O)c3ccco3)c[nH]c2c1	none
CC1=C(C(=O)N2CCCC(C(=O)c3cccc(C(F)(F)F)c3)C2)OCCO1 (stereo not given)	Pf growth 48h inconclusive, Pf growth 96h 13µM
CC1(CCc2ccc3c(c2)OCO3)NCCc2c1[nH]c1ccccc21 (stereo not given)	HCV inh 11µM, Pf growth 48h 10µM, Pf growth 96h inconclusive (no result: Vaccinia mCherry, Vaccinia Venus)
Cc1ccc(C(=O)Nc2ccc(N3CCN(C(=O)c4ccco4)CC3)cc2)c(Cl)c1	HCV inh 11.2µM, Pf growth 48h 13.1µM
Cc1cc(Cl)ccc1OC(C)C(=O)NC(C)C1CCCO1 (stereo not given)	none
CC(C)C(=O)OCC(=O)[C@@]12OC(C3CCCCC3)O[C@@H]1CC1C3CCC4=CC(=O)C=C[C@]4(C)C3[C@@H](O)C[C@@]12C (stereo not given in full)	Pf growth 48h 0.67µM, Pf growth 96h 0.76µM (no result: HCV inh, NS1 inh, Vaccinia mCherry, Vaccinia Venus)
O=C(C1COc2ccccc2O1)N1CCN(Cc2ccccc2)CC1 (stereo not given)	Pf growth 96h 8.3µM (no result: Vaccinia mCherry, Vaccinia Venus)
CCn1nc(C)c(/C=C2\CCCC3=C2OC(N)=C(C#N)C3c2c(C)nn(CC)c2C)c1C (stereo not given)	Pf growth 48h 10µM (no result: HCV inh, Vaccinia mCherry, Vaccinia Venus)
CCCC(=O)OCCNC(=O)c1cc2ccccc2oc1=O	none (no result: Pf growth 96h, Vaccinia mCherry)
CC(C)CC(NC(=O)OC(C)(C)C)c1cn([C@@H](Cc2ccc(O)cc2)C(=O)N2CCN(C(=O)OC(C)(C)C)CC2)nn1 (stereo not given in full)	Pf growth 48h inconclusive, Pf growth 96h 4.7µM
O=C(c1cnc(Cl)c(Cl)c1)N1CCN(S(=O)(=O)c2ccc3ccccc3c2)CC1	HCV inh 11µM (no result: NS1 inh)
CCCCOc1ccc(Nc2nc(C)cc(C)c2C#N)cc1	Pf growth 96h 10µM
Cc1ccccc1NC(=O)Cc1nc(COC(=O)c2ccc(S(C)(=O)=O)c([N+](=O)[O-])c2)cs1	HCV inh 10µM, Pf growth 48h inconclusive, Pf growth 96h inconclusive (no result: NS1 inh, Vaccinia mCherry, Vaccinia Venus)
CC[C@H](C)C(C(=O)N1CCN(C(=O)OC(C)(C)C)CC1)n1cc(C(Cc2ccc(O)cc2)NC(=O)OC(C)(C)C)nn1 (stereo not given in full)	Pf growth 48h inconclusive, Pf growth 96h 1.7µM, Vaccinia mCherry inconclusive
CC(NC(=O)c1cc2ccccc2oc1=O)c1ccccc1 (stereo not given)	Pf growth 96h 12µM
COc1cc(C(C(=O)NC2CCCC2)N(Cc2ccco2)C(=O)c2snc(C(N)=O)c2N)cc(OC)c1OC (stereo not given)	Pf growth 48h inconclusive
CC1CCN(C(=O)CCc2nnc3ccc(N4CCC5(CC4)OCCO5)nn23)CC1	none
C=CCOC(=O)N1CCC2CC1c1c(-c3ccc(C(F)(F)F)cc3)cccc12 (stereo not given)	none (no result: HCV inh, NS1 inh, Pf growth 48h, Pf growth 96h)
COc1c(O)ccc2cnn(-c3ccccc3C)c(=O)c12	none (no result: Vaccinia mCherry, Vaccinia Venus)
O=c1cc(-c2ccccc2)nc2c(Cl)cc(Cl)cn12	none (no result: HCV inh, NS1 inh, Pf growth 48h, Pf growth 96h)
COCCOC(=O)C1=C(C)NC(=O)NC1c1cn(-c2ccccc2)nc1-c1cccs1 (stereo not given)	none (no result: Vaccinia mCherry)
CCN(c1ccccc1)C1(O)C(=O)c2ccccc2C1=O	Pf growth 96h inconclusive (no result: NS1 inh)
COc1cc(Cn2c3ccc(NC(=O)CCc4cccnc4)cc3c(=O)n2C)ccc1F	none (no result: HCV inh, NS1 inh, Pf growth 48h, Pf growth 96h)
COc1ccc(-n2c(COc3ccc(C)cc3)nnc2SCC(N)=O)cc1	Pf growth 48h inconclusive (no result: Pf growth 96h, Vaccinia mCherry)
CCOc1cc2c(cc1/C=C1/NC(=O)N(CC(=O)OC)C1=O)OCO2	HCV inh 10µM, Pf growth 96h inconclusive (no result: NS1 inh)
Cc1ccc(NC(=O)c2ccc(-n3cccn3)nc2)cc1	none (no result: NS1 inh)
CCCOc1ccc(-c2nnn(CC(=O)N3CCC(C)CC3)n2)cc1	none (no result: Pf growth 48h)
CCCCN(CCCC)CCCN1CC(=O)N2[C@@H](Cc3c([nH]c4ccccc34)C2(C)C)C1=O	Pf growth 48h 9.3µM, Pf growth 96h inconclusive, Vaccinia mCherry inconclusive
O=[N+]([O-])c1ccc(NCCCN2CCOCC2)c([N+](=O)[O-])c1	none
CC(C)CC1Nc2ncnc(N3CCOCC3)c2N(Cc2ccc(Cl)cc2)C1=O (stereo not given)	none (no result: NS1 inh, Pf growth 48h, Pf growth 96h)
CCN(Cc1nc2ccccc2c(=O)[nH]1)C(=O)COc1ccccc1Cc1ccccc1	HCV inh inconclusive, Pf growth 48h inconclusive, Pf growth 96h 8.3µM (no result: NS1 inh)
O=C(Nc1ccc(N2CCN(C(=O)c3cccs3)CC2)cc1)c1ccco1	Pf growth 96h inconclusive
Cc1cc(C)c(C#N)c(Nc2ccccc2)n1	Pf growth 96h inconclusive (no result: Vaccinia mCherry, Vaccinia Venus)
CCOc1cc(C2NCc3ccccc3-n3cccc32)ccc1O (stereo not given)	Pf growth 48h 2.6µM, Vaccinia mCherry inconclusive
CC(=O)c1ccc(NC(=O)CN2C(=O)CCc3cc(S(=O)(=O)N4CCC(C)CC4)ccc32)cc1	none (no result: HCV inh, NS1 inh, Pf growth 48h, Pf growth 96h)
CC1=Nc2cc(C(=O)NCc3ccco3)ccc2Sc2ccc(C)cc21	HCV inh inconclusive, Pf growth 48h 4.15µM, Pf growth 96h 1.85µM, Vaccinia mCherry inconclusive, Vaccinia Venus inconclusive
CCOC(=O)C(C)(C)Sc1ncnc2nc[nH]c12	Pf growth 96h inconclusive
